Source: PubChem (National Center for Advancing Translational Sciences (NCATS))
Most compounds without a hit are left out; they make up all but 5.9% or so of the library.
TrxR1 substrate = is turned over as a substrate by rat TrxR1 | purified TrxR1 substrate turnover, NADPH consumption readout | Potency, µM (titrated, usually from 114 µM), without a hit: at the top dose activity change, negative = substrate turnover | actives 0.01% (n = 390,000); note: potency is the fitted concentration of half-maximal effect; nearly all actives have a fitted effect of over 50% in size
Target sequence (O89049 whole entry, looked up): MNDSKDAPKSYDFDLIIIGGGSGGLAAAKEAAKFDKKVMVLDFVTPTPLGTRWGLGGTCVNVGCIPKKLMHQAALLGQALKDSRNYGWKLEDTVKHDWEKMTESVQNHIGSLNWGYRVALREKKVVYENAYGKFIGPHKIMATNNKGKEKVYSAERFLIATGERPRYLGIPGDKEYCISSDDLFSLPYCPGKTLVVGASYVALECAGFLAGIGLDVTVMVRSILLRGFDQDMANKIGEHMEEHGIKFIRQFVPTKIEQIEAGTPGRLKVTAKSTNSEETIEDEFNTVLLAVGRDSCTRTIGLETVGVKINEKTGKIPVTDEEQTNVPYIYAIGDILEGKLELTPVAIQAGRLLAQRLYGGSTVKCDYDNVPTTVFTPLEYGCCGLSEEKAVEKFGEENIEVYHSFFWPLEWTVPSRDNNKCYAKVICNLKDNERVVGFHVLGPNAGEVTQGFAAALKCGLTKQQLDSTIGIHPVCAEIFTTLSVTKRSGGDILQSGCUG
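Rat TrxR1, dispensed at 90 nM, was prereduced with 400 uM NADPH (final) for 5 min at ~22 deg C, then incubated with compound 15 min before 400 uM selenite. A first-read NADPH fluorescence drop versus no-compound background flagged substrates.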
VP16 counter = Gal4-VP16 reporter inhibition counter-screen; Potency, µM (highest dose often 53.6 µM), inactives show at the top dose activity, negative = inhibition, usual class: inhibitors; Drosophila S2 Gal4-VP16 UAS-luciferase, luminescence, 20 h; AID 2546; actives 3.5% (n = 310,000);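 note: Gal4-VP16 expression switched on by copper sulfate through the metallothionein promoter; potency is the fitted concentration of half-maximal effect; nearly all actives have a fitted effect of over 50% in size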
RORgamma inh = inhibitors of mouse ROR gamma transcriptional activity | actives 5.4% (n = 310,000) | Potency, µM (titrated, usually from 53.6 µM), without a hit: at the highest dose activity change, negative = inhibition, usual class: inhibitors | P51450 | Drosophila S2 Gal4-RORgamma UAS-luciferase reporter, 20 h | AID 2551; note: potency is the fitted concentration of half-maximal effect; nearly all actives have a fitted effect of over 60% in size
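Using a luciferase readout, inhibitors were identified by reduced reporter activity in Drosophila cells coexpressing a copper-inducible Gal4–ROR gamma fusion and UAS-driven Photinus luciferase, incubated 20 hr after 700 uM copper sulfate.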
rTrxR1 inhibitor = blocks rat thioredoxin reductase 1; actives 1% (n = 390,000); O89049; Potency, µM (top dose mostly 114 µM), for inactives: at the highest dose activity change, negative = inhibition, actives largely listed as inhibitors; recombinant rTrxR1, NADPH fluorescence consumption, selenite substrate; note: potency is the fitted concentration of half-maximal effect; nearly all actives have a fitted effect of over 65% in size
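Rat TrxR1 (90 nM in the dispensed reagent) was pre-reduced with 400 uM NADPH for 5 min at room temperature, then incubated with compound for 15 min. After 400 uM selenite was added, NADPH fluorescence (Ex 340/Em 450 nm) was followed for 8 min.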
FBPA coupling cs = coupling enzyme interference in Giardia aldolase counter-screen; coupling enzyme system counterscreen, AmpLite Red fluorescence; activity change, negative = inhibition, % at 58.2 µM, hits read low; actives 0.67% (n = 290,000); AID 2472; in the data active = activity change below about -30%
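Compounds tested against the coupling enzymes alone at 57.5 uM final; readout was AmpLite Red fluorescence (525/598 nm) after 20 min at RT.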
GALK inh = inhibitors of human galactokinase. AID 1868. P51570. Potency, µM (series often up to 57.5 µM), for inactives: top-dose activity change, negative = inhibition, actives largely listed as inhibitors. actives 0.007% (n = 270,000). Purified GALK, Kinase-Glo residual ATP luminescence; note: potency is the fitted concentration of half-maximal effect
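The enzyme phosphorylates galactose (100 uM) using ATP (35 uM); inhibition is detected as higher residual ATP, quantified by bioluminescence after 1 h reaction at room temperature, pH 8.0.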
Starred values were filed as active, the others as inactive; ? = inconclusive; / = no result given; [ ] = another dose, or the depositor's remark. Unless noted, calls come from the whole dose curve; as a rule, active = well fitted curve in the direction sought with a large enough effect; inconclusive = small, poorly fitted or top-dose-only effect, or another doubt; inactive = no such curve, though single readings can be large; an effect the other way counts as inactive or inconclusive. % is set by controls: 0 for no effect and ±100 for the full control effect.

SMILES | TrxR1 substrate | VP16 counter | RORgamma inh | rTrxR1 inhibitor | FBPA coupling cs | GALK inh
CCCCCOc1c(OC)ccc2cc(C(=O)NCc3ccc4c(c3)OCO4)c(=O)[nH]c12 | / | -11.9% | 10.1% | / | -3.0 | /
Cc1ccc(/C=C2\C(=O)NC(=O)N(CCc3ccc(F)cc3)C2=O)s1 | 8.3% | 9.5% | 5.5% | -14.0%[57.1 µM] | 3.5 | -1.3%
CCC(C)N1C(=O)/C(=C\c2cnc(N(C)C)nc2)C(=O)NC1=S (configuration not stated) | 8.8%[57.1 µM] | 3.6% | -17.2% | 14.1µM* | -0.8 | -1.8%
O=C1NC(=O)N(c2ccccc2)C(=O)/C1=C/c1ccc2c(c1)Cc1ccccc1-2 | / | -29.2% | -19.9% | / | 4.4 | 7.0%
COc1cc2c(cc1O)CC1c3c(cc(O)c(OC)c3-2)CCN1C (configuration not stated) | 29.5%[57.1 µM] | 5.0% | ? | -0.4%[57.1 µM] | -4.7 | 0.7%
CC1CC2OC2/C=C\C=C/C(=O)Cc2c(Cl)c(O)cc(O)c2C(=O)O1 (configuration not stated) | / | 10µM* | 7.94µM* | / | 3.3 | /
Cc1ccc(C=C2C(Cl)=C(Cl)C(Cl)=C2Cl)cc1 | 1.3% | -1.1% | -3.7% | 3.16µM* | 1.1 | 1.6%
CN1C(=O)NC(=O)/C(=C\C=C\c2ccccc2[N+](=O)[O-])C1=O | -4.1% | ? | 10µM* | -26.1% | -0.7 | 0.1%
O=C(c1cc(-c2cccnc2)nc2ccccc12)N1CCC2(CC1)OCCO2 | 3.2% | -5.3% | -1.9% | 16.3% | 0.7 | 2.4%
COc1ccc(F)cc1C(=O)C1CCCN(Cc2ccc(O)cc2)C1 (configuration not stated) | 12.1% | -0.7% | ? | -2.1%[57.1 µM] | 3.9 | -1.3%
CN1C(=O)C(=Cc2ccc(Sc3ccccc3)o2)C(=O)N(C)C1=O | 6.3%[57.1 µM] | 2.4% | ? | ? | -0.1 | -1.5%
COc1cc(C=C2C(=O)NC(=O)NC2=O)cc(OC)c1OC | 4.0%[0.0914 µM] | 1.1% | 27.9% | ? | 0.2 | 1.7%
CC1(C)C(O)CC(O)[C@]2(C)C1CC(O)[C@]1(C)C2CC[C@@]2(C)C(c3ccoc3)OC(=O)C3O[C@]312 (some centres not stated) | / | 6.3% | 35.5% | / | -0.1 | /
CCOc1ccc(N2C(=O)/C(=C/c3ccc(C)o3)C(=O)NC2=S)cc1 | -3.3% | -4.8% | 0.7%[1.91 µM] | 25.1µM* | 6.8 | 2.5%
COC(=O)[C@@H]1[C@@H](O)[C@@]2(O)c3c(OC)cc(OC)cc3O[C@@]2(c2ccc(OC)cc2)[C@H]1c1ccccc1 | / | 0.1µM* | 0.398µM* | / | 1.3 | /
COc1ccc(N2C(=O)/C(=C/c3ccc(C)o3)C(=O)NC2=S)cc1 | -15.6% | -3.7% | -13.6% | 20µM* | 0.8 | 2.9%
COCCNC(=O)c1c(N)n(CCC(C)C)c2nc3ccccc3nc12 | 106.2% | -0.4% | 0.0% | -4.1% | -36.0* | 0.0%
CCn1ccnc1CN1CCCC(C(=O)c2cc(F)ccc2OC)C1 (configuration not stated) | -4.2%[0.0914 µM] | 15.8µM* | 2µM* | -0.4% | 1.6 | 1.0%
COC(=O)C(O)(c1ccc(NC(=S)NC(=O)c2ccccc2)cc1)C(F)(F)F (configuration not stated) | 2.5% | ? | 10µM* | ? | -0.6 | 0.9%
COc1ccc(C(=O)C2CCCN(Cc3cccc(C)n3)C2)c(OC)c1 (configuration not stated) | 4.0% | -22.5% | ? | 12.0% | -0.6 | 3.7%
Cc1ccc(N2C(=O)/C(=C/c3ccc(CN(CCC#N)S(C)(=O)=O)o3)C(=O)NC2=S)cc1C | / | -0.6% | -12.1% | / | 0.7 | 2.6%
COc1ccc(C)cc1NC(=O)N(Cc1ccc2c(c1)OCO2)C1CCN(Cc2ccccc2)CC1 | 1.6% | / | / | 23.1% | / | /
O=c1[nH]c(=S)n(C2CC2)c(O)c1C=Nc1ccc2c(c1)OCO2 | -0.6% | 23.1% | 11.6% | 17.2% | -15.9 | /
O=C(Cn1cnc2sc3c(c2c1=O)CCCC3)NCCCC(=O)N1CCC2(CC1)OCCO2 | 0.3% | 14.8% | -2.0% | 10.2% | -0.6 | -2.1%
Cc1cc(N2CCCCC2)ccc1C=C1C(=O)N(C)C(=S)N(C)C1=O | -1.0% | 4.0% | ? | 11.2µM* | 5.0 | -1.3%
CNC(Cc1c[nH]c2ccccc12)C(=O)O (configuration not stated) | / | 3.6% | 15.8% | / | 0.9 | /
